The values that follow come from PubChem BioAssay AID1768 (National Center for Advancing Translational Sciences (NCATS), 2009).

Structures are written as SMILES. Hit rate of the full screen: of about 270,000 compounds, about 620 (0.23%) were called active. About 12% were inconclusive and are not listed. For the sample, actives were picked, then their nearest neighbours and some compounds at random. A number with no mark means an inactive call. Calls come from the whole dose curve; as a rule, active = well fitted inhibition curve with a large enough effect in the polarisation, with a control signal flat (not every such curve was filed as active); inconclusive = small, poorly fitted or top-dose-only effect, or effect the other way, or a change in a side signal; inactive = no such curve, though single readings can be large or run the other way; the % refers to the polarisation.
Potency is the fitted concentration of half-maximal effect.

Sequence of Menin (Homo sapiens) (O00255 whole entry, looked up, the tested form may be a part): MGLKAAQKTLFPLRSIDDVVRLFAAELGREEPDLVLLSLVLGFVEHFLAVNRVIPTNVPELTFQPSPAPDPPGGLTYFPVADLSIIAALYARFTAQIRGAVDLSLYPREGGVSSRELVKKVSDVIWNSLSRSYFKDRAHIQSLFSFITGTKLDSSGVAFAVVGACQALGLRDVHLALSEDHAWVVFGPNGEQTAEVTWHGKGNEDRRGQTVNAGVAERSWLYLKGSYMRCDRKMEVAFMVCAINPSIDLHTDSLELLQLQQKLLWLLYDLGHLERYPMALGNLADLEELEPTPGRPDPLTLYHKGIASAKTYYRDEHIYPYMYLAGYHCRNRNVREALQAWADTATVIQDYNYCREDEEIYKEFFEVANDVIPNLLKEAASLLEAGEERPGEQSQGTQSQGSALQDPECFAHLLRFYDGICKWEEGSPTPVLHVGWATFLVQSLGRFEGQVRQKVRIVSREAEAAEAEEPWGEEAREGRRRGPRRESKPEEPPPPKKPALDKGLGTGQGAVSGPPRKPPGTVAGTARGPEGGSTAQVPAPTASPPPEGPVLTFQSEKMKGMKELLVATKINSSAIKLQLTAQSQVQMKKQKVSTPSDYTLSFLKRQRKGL

For this assay, the target named is Menin (Homo sapiens) (UniProt O00255). Nature of the assay: qHTS Assay for Inhibitors Targeting the Menin-MLL Interaction in MLL Related Leukemias: Competition With Texas Red Labeled MLL-derived Mutant Peptide. For FP activity change, negative = inhibition: % of control where 0% means no effect. Particulars: fluorescence polarization; series mostly up to 61.6 µM; FP activity change, negative = inhibition: at the top concentration. An excerpt:
qHTS Assay for Inhibitors Targeting the Menin-MLL Interaction in MLL Related Leukemias NIH Chemical Genomics Center [NCGC] NIH Molecular Libraries Probe Centers Network [MLPCN] MLPCN Grant: MH084875-01A1 Assay Submitter (PI): Jolanta Grembecka, Tomasz Cierpicki, University of Virginia Translocations of the MLL (Mixed Lineage Leukemia) gene are frequently found in human leukemias affecting both children and adults. Fusion of MLL to one of more than 60 genes results in generation of oncogenic proteins upregulating Hox genes, which are vital to blood cell development. Patients harboring fusion of the MLL gene suffer from aggressive leukemias and respond poorly to available therapies. All of the oncogenic fusion proteins have a preserved N-terminal fragment of MLL that has been identified to interact with menin. It has been recently discovered that association with menin is critical to the leukemogenic activity of the MLL fusion oncoproteins. Selective targeting of the menin-MLL interaction could provide an attractive therapeutic approach to develop novel drugs for MLL-related leukemias. Small molecules blocking the menin-MLL interaction should reverse the oncogenic potential of MLL fusion proteins. We have developed and optimized a fluorescence polarization-based assay for the identification of Menin-MLL inhibitors. The assay was run employing two different MLL-derived peptides. The present assay uses a 12 amino acid peptide labeled with fluorescein at its N-terminus. This peptide consists of the menin high affinity binding motif from MLL and is potently bound by menin. Another peptide with a mutated sequence, labeled with Texas Red, was used in parallel as a less stringent screen for inhibitors.
The Menin protein, the MLL-wild type (w.t.) derived peptide (N-terminal 12 amino acids), the MLL-derived peptide labeled with Texas Red and the MLL-w.t. peptide labeled with Fluorescein were kindly supplied by laboratory of Dr. Jolanta Grembecka, University of Virginia. All protein and peptide solutions were stored in single use aliquots at -80C. The Eu3+ Cyrptate-conjugated mouse monoclonal antibody anti-6 Histidine (Eu3+-AB) and the Streptavidin-XL665 conjugate (XL665) were purchased from Cisbio International (Bedford, MA). All antibody and XL665 conjugate solution stocks were stored in single use aliquots at -20C. The Buffer components for all assays were purchased from Sigma-Aldrich (St. Louis, MO) and Invitrogen (Carlsbad, CA). FP Assay Reagents: 1. FP reaction buffer: 50 mM Tris-HCl pH 7.5, 50 mM NaCl, 1mM DTT. Before use, 0.05% BSA is added. 2. Menin protein, MLL-w.t. labeled with fluorescein, MLL-mutant peptide labeled with texas red. Stored in singe use aliquots at -80C. 3. MLL-w.t. unlabeled peptide as positive control: 10 uM final in FP buffer. FP Assay Procedure: 1. Prepare Menin at 200 nM, MLL-w.t.-fluorescein at 25 nM, and MLL-mutant-texas red at 50 nM mixture in FP buffer. 2. Prepare Menin at 200 nM, MLL-w.t.-fluorescein at 25 nM, MLL-mutant-texas red at 50 nM, and 10 uM MLL-w.t. unlabeled mixture in FP buffer. 3. Prepare MLL-w.t.-fluorescein at 25 nM and MLL-mutant-texas red at 50 nM mixture in FP buffer. 3. Dispense 4 ul per well of reagent in step 1 in columns 2, 4 - 48 in a black 1536 well plate, dispense 4 ul per well of reagents from steps 2 and 3 in columns 1 and 3 respectively. Incubate plate at ambient for 15 minutes. 4. Transfer 23 nl per well of compound to plate and incubate at ambient for 1 hr. 5. Read fluorescence polarization for each label using the PerkinElmer Envision. Envision protocol for fluorescein: FITC FP Dual Enh Mirror, Excitation filter 480, Emission filter (1) P-pol 535, Emission filter (2) S-pol 535 Envision protocol for texas red: FP Dual Enh Mirror, Excitation filter 555, Emission filter (1) P-pol 632, Emission filter (2) S-pol 632
For `COc1ccc(NC(=O)c2cccc3c2C(=O)N(CC2CCCO2)C3)cc1OC` (configuration not stated), the “FP activity change, negative = inhibition” value is 20.2%.

As to `COCCNC(=S)N(CCc1c(C)[nH]c2ccc(C)cc12)Cc1cccnc1`, the “FP activity change, negative = inhibition” value is 7.33%.

For `CCC(CC)c1nnc(NC(=O)C2CCN(C(=O)c3ccco3)CC2)s1`, the “FP activity change, negative = inhibition” value was -19.3%.

Regarding `Cc1cccc(NC(=S)NCCc2ccc(Cl)cc2)c1C`, the “FP activity change, negative = inhibition” value is 4.12%.

Turning to `CCOC(=O)c1ccc(NC(=O)c2ccc(NC(=O)C3CCCO3)cc2)cc1` (configuration not stated), the “FP activity change, negative = inhibition” value was 28.3%.

As to `COc1ccc(NC(=O)CN2C(=O)CSc3ccc(S(=O)(=O)N4CCC(C)CC4)cc32)cc1`, the “FP activity change, negative = inhibition” value is 32.8%.

For `CCNC(=O)c1cnn(-c2ccccc2)c1-c1ccccc1`, the “FP activity change, negative = inhibition” value was -5.6%.

Regarding `Cc1ccccc1Nc1nc(-c2cccnc2)cs1`, the “FP activity change, negative = inhibition” value was 0.491%.

As to `O=C(/C=C/Nc1ccccc1OC(F)(F)F)C(F)(F)F`, the “FP activity change, negative = inhibition” value is 5.87%.

On to `COc1ccc(C2/C=C\CN(C(=O)c3ccc(C)cc3)C(Cc3ccccc3)C(=O)N2Cc2ccc(F)cc2)cc1` (configuration not stated), for which the “FP activity change, negative = inhibition” value was 30.8%.

As for `CCN(CC)CCCNC(=O)COc1ccc2oc3c(c2c1)CCCC3`, the “FP activity change, negative = inhibition” value is -9.91%.

With `CC1(C)CCSC(/C=C/c2ccccc2)=N1`, the Potency was 31.6 µM (active).

Regarding `CN(C)c1ccc(N/C=C/C(=O)C(F)(F)F)cc1`, the Potency is 28.2 µM (active).

Turning to `O=C(Nc1nc(-c2ccc(-c3ccccc3)cc2)cs1)c1cnccn1`, the “FP activity change, negative = inhibition” value is -16.9%.

Regarding `CCc1ccc(C(CNc2nc(C(F)(F)F)nc3ccccc23)N(C)C)cc1` (configuration not stated), the “FP activity change, negative = inhibition” value was -1.15%.

For `COc1ccc(CSc2nnnn2-c2ccc(O)cc2)cc1F`, the “FP activity change, negative = inhibition” value was 26%.

On to `COc1ccc(Br)cc1C1C2C=CCC(C)C2C(=O)N1Cc1ccccc1` (configuration not stated), for which the “FP activity change, negative = inhibition” value is -15.8%.

`CC1CCCCC1NC(=O)CCS(=O)(=O)c1ccc2c(c1)NC(=O)CO2` (configuration not stated): the “FP activity change, negative = inhibition” value was -10.4%.

As to `Cc1ccc(S(=O)(=O)N(Cc2ccccc2)c2ccccn2)cc1[N+](=O)[O-]`, the “FP activity change, negative = inhibition” value is -17.7%.

`O=C1CN(Cc2ccccc2)S(=O)(=O)c2ccccc21`: the “FP activity change, negative = inhibition” value is 5.81%.

Consider `CCN(C(=O)C1CCCN(c2nc(-c3ccc(OC)cc3)no2)C1)c1ccc(OC)cc1` (configuration not stated), for which the “FP activity change, negative = inhibition” value was -7.46%.

In the case of `c1cnc(Nc2nc(-c3ccc4ccccc4c3)cs2)nc1`, the Potency is 17.8 µM (active).

Regarding `COc1cc(OC)c2c(C)cc(=O)oc2c1C(CCN1CCCCC1)c1ccc(N(C)C)cc1` (configuration not stated), the “FP activity change, negative = inhibition” value is -13.6%.

For `CCN(CC)/[N+]([O-])=N/Oc1cc(O/[N+]([O-])=N/N2CCCC2CO)c([N+](=O)[O-])cc1[N+](=O)[O-]` (configuration not stated), the “FP activity change, negative = inhibition” value was 0.381%.

For `Cc1cccc(OCC(=O)Nc2ccc(NC(=O)c3ccco3)c(C)c2)c1`, the “FP activity change, negative = inhibition” value is -22.6%.

On to `COc1ccc(CN2CCC(=O)c3ccccc3S2(=O)=O)cc1`, for which the “FP activity change, negative = inhibition” value is 4.64%.

With `CNc1nc2c(C)cccn2c(=O)c1C=Nc1ccc(OC)cc1`, the “FP activity change, negative = inhibition” value was -16.5%.

Take `O=C(NCCCO)c1cc2c([nH]c3ccccc32)c(-c2ccc(F)cc2)n1`: the “FP activity change, negative = inhibition” value is 8.97%.

In the case of `COc1ccc2[nH]c(C(=O)N/N=C/c3cc(OC)c(OC)c(OC)c3)cc2c1`, the “FP activity change, negative = inhibition” value is 5.44%.

With `COc1ccccc1N1CCN(S(=O)(=O)CCNC(=O)c2ccc(OC(C)C)cc2)CC1`, the “FP activity change, negative = inhibition” value was -12.6%.

`COc1cc(CN2CCCC(C(=O)c3ccc(SC)cc3)C2)cc(Cl)c1O` (configuration not stated): the “FP activity change, negative = inhibition” value was 11.6%.

Turning to `CCCN1CC=C2C(C#N)=C(N)C(C#N)(C#N)C(c3cc(OC)ccc3OC)C2C1` (configuration not stated), the “FP activity change, negative = inhibition” value is -20.9%.
